Compounds without any hit were thinned out: in the full panel of roughly 79,000, 15% have a hit. A number with no mark means an inactive call. Active and inactive are the calls of the source. Rule as the data show it: active = growth inhibition above about 70%; inactive = the rest.

Drawing on PubChem BioAssay (NCI), this text covers growth inhibition for 35 molecules.

Assay [1] is described as follows: NCI Yeast Anticancer Drug Screen. Data for the rad50 strain (AID 155).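 Also: 0% = growth of vehicle-only cultures of the same strain.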 Conditions: S. cerevisiae rad50 strain growth inhibition; at 50.0 µM; stronger effect = higher value. In short, it runs like this: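 Yeast carrying a defined DNA repair defect were exposed to test compounds, and growth was compared with vehicle-treated controls to give percent inhibition.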
A short description of assay [2]: NCI Yeast Anticancer Drug Screen. Data for the mec2-1 strain (AID 157). Conditions: S. cerevisiae mec2-1 strain, at 50.0 µM, stronger effect = higher value. The gist of the method: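 Readout is yeast growth inhibition, normalised to vehicle-treated controls, in the mec2-1 strain exposed to compound.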
Assay [3] can be described thus: NCI Yeast Anticancer Drug Screen. Data for the sgs1 mgt1 strain (AID 161).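 Also: 0% = growth of cultures given vehicle only.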 Particulars: S. cerevisiae sgs1 mgt1 strain, at 50.0 µM, stronger effect = higher value. The gist of the method:
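This yeast growth screen uses a strain with defined DNA-repair lesions; compound-treated growth is compared with vehicle-treated growth.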

Assay [4] in a line: NCI Yeast Anticancer Drug Screen. Data for the cln2 rad14 strain (AID 165).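 Also: 0% = growth equal to vehicle treated cultures.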 Particulars: S. cerevisiae cln2 rad14 strain, at 50.0 µM, stronger effect = higher value. In short, it runs like this:
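Relative to vehicle controls, growth inhibition of compound-treated cln2 rad14 yeast was recorded.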

A short description of assay [5]: NCI Yeast Anticancer Drug Screen. Data for the bub3 strain (AID 167). Conditions: S. cerevisiae bub3 mutant strain, at 50.0 µM, stronger effect = higher value. In short, it runs like this: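 Compounds were applied to a genetically altered yeast strain carrying a cell-cycle control defect. Growth inhibition was scored against vehicle-treated controls.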
Assay [6] in a line: NCI Yeast Anticancer Drug Screen. Data for the mlh1 rad18 strain (AID 175). Conditions: S. cerevisiae mlh1 rad18 strain growth inhibition; at 50.0 µM; stronger effect = higher value. In short, it runs like this: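 Test agents were incubated with a yeast strain of defined genotype (DNA damage repair defect). Inhibition of growth was derived by comparison with vehicle-exposed cultures.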

In the case of `CC(=O)OC1CC2(O)C(CCC3(C)C(c4ccc(=O)oc4)CCC32O)C2(C)CCC(O)C=C12` (stereo not given), the growth inhibition in assay [1] was 7.25%; in assay [2], -11.4%; in assay [3], -1.75%; in assay [4] it was -1.75%; in assay [5], -3.4%; in assay [6], 14.8%.
As for `O=C1NC(=O)C(O)(C2=C(O)CCC2=O)C(=O)N1`, the growth inhibition in assay [1] was 12.8%; in assay [2], -0.3%; in assay [3], 4.9%; in assay [4], -25.6%; in assay [5] it was 13.9%; in assay [6], 10.4%.
For the molecule `CN(C)C(=O)Sc1ccc(S(=O)(=O)F)cc1[N+](=O)[O-]`, the growth inhibition in assay [1] is 65.5%; in assay [2] it was 36.9%; in assay [3] it was 76.7% (active); in assay [4] it was 42.5%; in assay [5] it was 34.4%; in assay [6], 34.6%.
Consider `Cc1cc(Cl)ccc1O`, for which the growth inhibition in assay [1] was -1.2%; in assay [2], -14.8%; in assay [3], -0.3%; in assay [4], 0.5%; in assay [5], -3.1%; in assay [6], -1.7%.
For `c1ccc(N=Nc2ccccc2)cc1`, the growth inhibition in assay [1] was -1.25%; in assay [2] it was -7.5%; in assay [3], -4.2%; in assay [4], -9.55%; in assay [5], -5.15%; in assay [6], 24.6%.
In the case of `CN(C)CCNC(=O)c1cc([N+](=O)[O-])cc2c1Oc1ccccc1O2`, the growth inhibition was -7.05% in assay [1]; -12.6% in assay [2]; -7.35% in assay [3]; 16.9% in assay [4]; -7.2% in assay [5]; -7.3% in assay [6].
For the molecule `c1ccc2nc(-c3ccc4ccccc4n3)ccc2c1`, the growth inhibition in assay [1] was -5.95%; in assay [2] it was -7.45%; in assay [3], -3.4%; in assay [4], -49.4%; in assay [5], -13.7%; in assay [6] it was -12.2%.
For the molecule `COc1ccc2c(=O)c3ccccc3oc2c1CN(CCCl)CCCl`, the growth inhibition was 19.9% in assay [1]; 16.4% in assay [2]; -5.2% in assay [3]; 13.2% in assay [4]; -3.1% in assay [5]; -8.25% in assay [6].
`CN1C(=O)C(=CN(C)c2ccccc2)C(=O)N(C)C1=O`: the growth inhibition was 13.2% in assay [1]; 8.4% in assay [2]; 23.7% in assay [3]; 13.5% in assay [4]; 4.4% in assay [5]; -8.85% in assay [6].
Take `CCCCOCCOP(=O)(OCCOCCCC)OCCOCCCC`: the growth inhibition in assay [1] is 7.85%; in assay [2], -15.2%; in assay [3] it was 2%; in assay [4], -14.8%; in assay [5], -39%; in assay [6], -28.4%.
In the case of `CCCCCCCCCNP(=O)(OCc1ccccc1)N(CCCl)CCCl` (stereo not given), the growth inhibition is 55.5% in assay [1]; 37.2% in assay [2]; 40.2% in assay [3]; 34.8% in assay [4]; -0.4% in assay [5]; 26.4% in assay [6].
For `CCOP(=S)(OCC)Oc1ccc2c(c1)OC(=O)C1(Cl)C2(C)C2(Cl)C(=O)Oc3cc(OP(=S)(OCC)OCC)ccc3C12C` (stereo not given), the growth inhibition in assay [1] is 10.2%; in assay [2] it was 4.75%; in assay [3] it was 3.45%; in assay [4], 15.1%; in assay [5] it was 2.05%; in assay [6] it was 1.45%.
As to `O=P(O)(O)CCP(=O)(O)O`, the growth inhibition in assay [1] was -14.5%; in assay [2], 17.9%; in assay [3], -13.4%; in assay [4] it was 21.8%; in assay [5], -13.7%; in assay [6], -13.7%.
Take `COc1ccc(C(CC(=O)O)CC(=O)c2ccc(N(CCCl)CCCl)cc2)cc1` (stereo not given): the growth inhibition in assay [1] is 54%; in assay [2] it was 22.7%; in assay [3] it was 24.8%; in assay [4] it was 74.7% (active); in assay [5], 87.3% (active); in assay [6] it was 68.5%.
In the case of `COc1ccc(N=NC(=O)NC(CC(C)C)C(=O)NC(C)C(=O)O)cc1` (stereo not given), the growth inhibition in assay [1] is -11.8%; in assay [2], -26.4%; in assay [3], -8.5%; in assay [4] it was -19.6%; in assay [5], -31.4%; in assay [6] it was 5.15%.
Regarding `CC(C)CC(C)(C)COP(=S)(OCC(C)(C)CC(C)C)OCC(C)(C)CC(C)C`, the growth inhibition in assay [1] is 13.6%; in assay [2], -15%; in assay [3], 0.8%; in assay [4] it was -37%; in assay [5], -8.75%; in assay [6], 10.6%.
For `CCN(CC)CCO`, the growth inhibition is -4.1% in assay [1]; -4.9% in assay [2]; -9.6% in assay [3]; 7.05% in assay [4]; 15.2% in assay [5]; -23.6% in assay [6].
For the molecule `N/C(=N\N=C\c1ccc(O)cc1O)N[N+](=O)[O-]`, the growth inhibition in assay [1] was 12.2%; in assay [2] it was -0.85%; in assay [3], -3.45%; in assay [4], -41.7%; in assay [5] it was 3.65%; in assay [6] it was 4.1%.
As for `CCc1ccccc1[N+](=O)[O-]`, the growth inhibition in assay [1] is 27.2%; in assay [2], 28.7%; in assay [3], 3.8%; in assay [4] it was 4.65%; in assay [5] it was 6.45%; in assay [6], 21.2%.
Turning to `CC1(C)CN1C1=C(F)C(=O)C(N2CC2(C)C)=C(F)C1=O`, the growth inhibition is 36.5% in assay [1]; 68.2% in assay [2]; 50.5% in assay [3]; 8.45% in assay [4]; 47.3% in assay [5]; 74.3% (active) in assay [6].
Take `Clc1ccc(N=P(c2ccccc2)(c2ccccc2)c2ccccc2)cc1.[Cl][Cd][Cl]`: the growth inhibition in assay [1] was 95% (active); in assay [2] it was 71% (active); in assay [3] it was 81.8% (active); in assay [4], 75.9% (active); in assay [5], 64.2%; in assay [6], 69%.
With `CC(C)COC(=O)Cc1ccccc1`, the growth inhibition in assay [1] was 23.2%; in assay [2], 12.6%; in assay [3], 13.7%; in assay [4], -30.1%; in assay [5], -0.55%; in assay [6], 25.4%.
Take `CCC1(CCC(C)C)C(=O)NC(=NCCCC(N)C(=O)O)NC1=O` (stereo not given): the growth inhibition in assay [1] is 11.1%; in assay [2], -0.35%; in assay [3] it was 7.6%; in assay [4], 30.3%; in assay [5], 3.25%; in assay [6] it was 13.1%.
For the molecule `CO[C@@]12[C@H](COC(N)=O)C3=C(C(=O)C(C)=C(NCCO)C3=O)N1C[C@@H]1N[C@@H]12`, the growth inhibition in assay [1] was 3.75%; in assay [2], -27.1%; in assay [3] it was 21.1%; in assay [4], -0.4%; in assay [5], 7.35%; in assay [6], -7.45%.
Turning to `O[C@H](c1ccccc1)[C@@H](c1ccccc1)N1CCCCC1`, the growth inhibition in assay [1] is -9.85%; in assay [2], -11.9%; in assay [3] it was -3.65%; in assay [4], -28%; in assay [5], 41.9%; in assay [6], -11.6%.
For the molecule `CCC(N)CBr` (stereo not given), the growth inhibition in assay [1] was -9.65%; in assay [2], 1.7%; in assay [3] it was -9.5%; in assay [4], -16.9%; in assay [5], 5.3%; in assay [6], 8.9%.
On to `Cc1nnn[n-]1.N.N.N.N.N.[Cl-].[Co+3]`, for which the growth inhibition is 3.15% in assay [1]; -6.95% in assay [2]; -9.55% in assay [3]; 2.4% in assay [4]; -0.15% in assay [5]; -16.5% in assay [6].
In the case of `C/C=C(/C)C(=O)O[C@H]1CCN2CC=C(COC(=O)[C@@](O)([C@H](C)OC)C(C)(C)O)[C@H]12`, the growth inhibition was -17% in assay [1]; -15.8% in assay [2]; 3.65% in assay [3]; 11.6% in assay [4]; 7.55% in assay [5]; -44.2% in assay [6].
Regarding `CCOP(=O)(O)SP(=O)(O)OCC.[Zn+2]`, the growth inhibition in assay [1] was -13.9%; in assay [2], -11.8%; in assay [3] it was -7%; in assay [4] it was 2.9%; in assay [5] it was -5.45%; in assay [6] it was -0.35%.
As to `CCOP(=O)(CCN(C)C)OCC`, the growth inhibition in assay [1] was -6.45%; in assay [2], 3.55%; in assay [3], -4.4%; in assay [4] it was -27.7%; in assay [5], -7.9%; in assay [6] it was -0.45%.
For `C1C2CC3C1C1CN3C21` (stereo not given), the growth inhibition in assay [1] is 16.9%; in assay [2], 2.65%; in assay [3], 5.45%; in assay [4] it was -28%; in assay [5] it was -8.8%; in assay [6] it was 12.2%.
For the molecule `CCC1(CCBr)C(=O)NC(=O)NC1=O`, the growth inhibition in assay [1] is -33.6%; in assay [2] it was 3.35%; in assay [3] it was 11.8%; in assay [4] it was -34.5%; in assay [5], 21.6%; in assay [6] it was 2.3%.
As for `C[C@]12CC[C@@H](O)C[C@H]1[C@@H](O)C[C@@H]1[C@@H]2CC[C@]2(C)C(=O)CC[C@@H]12`, the growth inhibition was -17.4% in assay [1]; -4.35% in assay [2]; 3.05% in assay [3]; -17.1% in assay [4]; 25.7% in assay [5]; -11.1% in assay [6].
For `NC(=O)CI`, the growth inhibition in assay [1] was 30.8%; in assay [2], 27.1%; in assay [3], 38.1%; in assay [4], 13.8%; in assay [5] it was 18.5%; in assay [6] it was 17.1%.
As to `CCOP(O)OCC`, the growth inhibition in assay [1] is 0.6%; in assay [2], 11.4%; in assay [3], -5.25%; in assay [4], 23.9%; in assay [5], -5.2%; in assay [6], -1.35%.
